Results on 8 compounds are retold here after PubChem BioAssay (NCI).

Among the test systems are HT29 colon; SNB-75 CNS; SNB-19 CNS; U251 CNS; PC-3 prostate; SK-MEL-5 melanoma; UACC-62 melanoma; LOX IMVI melanoma; SK-MEL-28 melanoma; SK-MEL-2 melanoma; EKVX NSCLC; SN12C renal; UO-31 renal; TK-10 renal; CAKI-1 renal; A498 renal; CCRF-CEM leukemia; MOLT-4 leukemia; ACHN renal.
Holding throughout (assay): NCI-60 one-dose screen, 48 h (100 = growth as untreated, 0 = no growth, -100 = all killed)
What all share (settings): 10 µM unless noted

Compounds without any hit were thinned out: in the full panel of roughly 83,000, 20% have a hit.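 Activity criterion: percent growth below 10, measured after cells in 96-well plates were exposed to a single compound concentration for 48 hours.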 Values without a mark were called inactive. The source made the active and inactive calls.

With `CCCCN1C(=O)/C(=c2\sc3n(c2=O)NC2C(N=3)N(CC)C(=O)N2CC)c2ccccc21` (stereo not drawn), the growth was 16% with HT29 colon; 11.2% with SNB-75 CNS; 61.9% in the test on SNB-19 CNS; 33.8% in the test on U251 CNS; 45.1% in the test on PC-3 prostate; 55% in the test on SK-MEL-5 melanoma. For the same compound, the growth with UACC-62 melanoma was 37.4%; in the test on LOX IMVI melanoma it was 47.6%; in the test with SK-MEL-28 melanoma, 65.6%; in the test on SK-MEL-2 melanoma, 59.1%; with EKVX NSCLC, 67.9%; with SN12C renal it was 50.5%. The growth in the test with UO-31 renal is 40.1%; with TK-10 renal, 83.8%; in the test with CAKI-1 renal, 30.3%; with A498 renal it was 42.3%; with CCRF-CEM leukemia, 26.1%; with MOLT-4 leukemia, 43.6%.
In the case of `CCc1ccc(CCC(=O)Nc2ncc(Cc3ccc(Cl)cc3)s2)o1`, the growth in the test with SNB-75 CNS was -7.87% (active); in the test with SNB-19 CNS, 50.6%; in the test on U251 CNS it was 22.8%; in the test with PC-3 prostate, 29.3%; in the test on SK-MEL-5 melanoma it was 34.6%; in the test with UACC-62 melanoma it was 33.3%. The growth with LOX IMVI melanoma is 47.6%; in the test on SK-MEL-28 melanoma it was 66.3%; in the test with EKVX NSCLC, 37.2%; in the test on SN12C renal it was 44.8%; in the test on UO-31 renal it was 43%; with TK-10 renal, 60%. Further, the growth is 48.3% with ACHN renal; 31.9% with CAKI-1 renal; 0.963% (active) in the test with A498 renal; 22.4% in the test with CCRF-CEM leukemia; 36.5% in the test with MOLT-4 leukemia.
Regarding `Clc1nn2c(Cn3cnc4c(NCc5ccccc5)ncnc43)nnc2c2ccccc12`, the growth was 56.4% in the test on HT29 colon; 37.1% in the test on SNB-75 CNS; 61.9% in the test on SNB-19 CNS; 34.5% in the test on U251 CNS; 42% in the test on PC-3 prostate; 58.6% in the test with SK-MEL-5 melanoma. Besides, the growth was 22.4% in the test on UACC-62 melanoma; 31.3% with LOX IMVI melanoma; 46% in the test on SK-MEL-28 melanoma; -5.44% (active) in the test on SK-MEL-2 melanoma; 52% in the test with EKVX NSCLC; 32% in the test on SN12C renal. The growth in the test with UO-31 renal is 21.7%; with TK-10 renal, 40.5%; in the test on ACHN renal it was 16.8%; in the test with CAKI-1 renal, 3.56% (active); in the test on A498 renal, 22.5%; with CCRF-CEM leukemia, 39%. Also, the growth in the test on MOLT-4 leukemia is 26.5%.
On to `CC(=O)Nc1c(Cl)cc(Cl)c2c1Cc1cc([N+](=O)[O-])ccc1-2`, for which the growth in the test with HT29 colon was 81.4%; in the test with SNB-75 CNS, 58%; in the test with SNB-19 CNS, 99.8%; with U251 CNS, 74.3%; in the test on PC-3 prostate it was 81.2%; with SK-MEL-5 melanoma, 103%. The growth in the test with UACC-62 melanoma was 102%; in the test on LOX IMVI melanoma, 76.8%; with SK-MEL-28 melanoma, 100%; in the test on SK-MEL-2 melanoma, 105%; with EKVX NSCLC, 59.4%; in the test with SN12C renal it was 80.3%. Further, the growth was 91.1% in the test on UO-31 renal; 99.4% in the test with TK-10 renal; 82.3% in the test with ACHN renal; 84.5% with CAKI-1 renal; 102% in the test on A498 renal; 89.7% with CCRF-CEM leukemia. The growth in the test with MOLT-4 leukemia was 87%.
For `c1ccc2cc(Cn3c[n+](Cc4ccc5ccccc5c4)c4ccccc43)ccc2c1`, the growth in the test with HT29 colon was -80.6% (active); in the test on SNB-75 CNS it was -7.06% (active); with SNB-19 CNS, -20.1% (active); in the test on U251 CNS, -90.3% (active); in the test with PC-3 prostate, -19.4% (active); in the test on SK-MEL-5 melanoma, -98.1% (active). The growth in the test with UACC-62 melanoma is -70.1% (active); with LOX IMVI melanoma it was -93.9% (active); in the test on SK-MEL-28 melanoma, -28.9% (active); with SK-MEL-2 melanoma, -61.7% (active); with EKVX NSCLC it was 13.9%; in the test on SN12C renal it was 5.14% (active). Moreover, the growth with UO-31 renal was 53.6%; in the test with TK-10 renal it was -72% (active); in the test on ACHN renal it was 46.2%; in the test with CAKI-1 renal, 84.7%; in the test with A498 renal, -2.59% (active); in the test on CCRF-CEM leukemia it was -13.1% (active). The growth in the test on MOLT-4 leukemia was -27.1% (active).
`N#Cc1c(NC(=O)c2cccs2)[n+]([O-])c2ccc(Cl)cc2[n+]1[O-]`: the growth with HT29 colon was 107%; in the test on SNB-75 CNS, 91.7%; in the test with SNB-19 CNS, 103%; in the test with U251 CNS, 99%; in the test with PC-3 prostate, 96%; in the test on SK-MEL-5 melanoma, 37.7%. For the same compound, the growth is 82.2% in the test with UACC-62 melanoma; 94.8% in the test with LOX IMVI melanoma; 106% in the test with SK-MEL-28 melanoma; 59.3% in the test on SK-MEL-2 melanoma; 98.7% in the test on EKVX NSCLC; 99.8% in the test with SN12C renal. The growth in the test on UO-31 renal was 98.6%; with TK-10 renal it was 118%; in the test with ACHN renal it was 99.5%; with CAKI-1 renal, 73%; in the test with A498 renal it was 41.4%; in the test with CCRF-CEM leukemia, 95.9%. In the test with MOLT-4 leukemia, the growth was 97.3%.
For the compound `COc1cc2cc(Oc3ccc(NC(=O)Nc4ccccc4)cc3)c(C)nc2cc1OCCN1CCCCC1`, the growth in the test with HT29 colon was 17%; with SNB-75 CNS it was 74.9%; in the test on SNB-19 CNS, 91.6%; in the test with U251 CNS, 21.5%; in the test on PC-3 prostate, 82.7%; in the test with SK-MEL-5 melanoma it was 84.7%. Further, the growth in the test on UACC-62 melanoma is 95.4%; with LOX IMVI melanoma, 78.7%; with SK-MEL-28 melanoma, 91.6%; in the test with SK-MEL-2 melanoma it was 100%; with EKVX NSCLC, 99.8%; in the test with SN12C renal, 89.9%. Besides, the growth was 64.3% with UO-31 renal; 108% with TK-10 renal; 84.4% in the test with ACHN renal; 96.1% in the test on CAKI-1 renal; 55.4% with A498 renal; -20.9% (active) with CCRF-CEM leukemia. The growth in the test with MOLT-4 leukemia was -22.2% (active).
For the compound `CO[C@H](C(=O)[C@@H](O)[C@@H](C)O)[C@@H]1Cc2cc3cc(O[C@H]4C[C@@H](O[C@H]5C[C@@H](O)[C@H](O)C(C)O5)[C@H](O)C(C)O4)c(C)c(O)c3c(O)c2C(=O)[C@H]1O[C@H]1C[C@@H](O[C@H]2C[C@@H](O[C@H]3C[C@@H](OC)[C@H](O)C(C)O3)[C@@H](O)C(C)O2)C(O)(O)C(C)O1` (stereo partly drawn), the growth is -41.6% (active) in the test on SNB-75 CNS; 11.8% with SNB-19 CNS; 9.8% (active) in the test on U251 CNS; 19.4% in the test with PC-3 prostate; -51.5% (active) in the test with SK-MEL-5 melanoma; -43.5% (active) in the test with UACC-62 melanoma. Moreover, the growth was 3.54% (active) in the test on LOX IMVI melanoma; -15.5% (active) in the test on SK-MEL-28 melanoma; -79.2% (active) in the test with SK-MEL-2 melanoma; 18% in the test on EKVX NSCLC; 8.08% (active) in the test with SN12C renal; 3.17% (active) with UO-31 renal. Further, the growth in the test with TK-10 renal was 12.1%; with ACHN renal, 0.683% (active); in the test on CAKI-1 renal, 6.9% (active); in the test with A498 renal it was -35.7% (active); with CCRF-CEM leukemia, 34.2%; in the test with MOLT-4 leukemia it was 18%.
